Test [1] is described as follows: NCI Yeast Anticancer Drug Screen. Data for the rad50 strain (AID 155).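 Note: 0% = growth of vehicle-only cultures of the same strain.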 The note with it: S. cerevisiae rad50 strain growth inhibition; at 50.0 µM; stronger effect = higher value. The method, boiled down: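 A DNA repair-deficient yeast mutant serves as the test organism; compound-induced growth inhibition is calculated against vehicle-treated cells.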
Test [2] can be described thus: NCI Yeast Anticancer Drug Screen. Data for the mec2-1 strain (AID 157). To be noted: S. cerevisiae mec2-1 strain, at 50.0 µM, stronger effect = higher value. The method, boiled down:
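Each compound was tested on mec2-1 yeast, a strain altered in DNA damage repair or cell cycle control. Growth inhibition is reported relative to vehicle.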

A short description of test [3]: NCI Yeast Anticancer Drug Screen. Data for the sgs1 mgt1 strain (AID 161).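 Note: 0% = growth of cultures given vehicle only.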 The note with it: S. cerevisiae sgs1 mgt1 strain, at 50.0 µM, stronger effect = higher value. Put shortly:
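Read-out: growth inhibition vs vehicle controls. Cells: mutant yeast strain deficient in DNA damage repair.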

Test [4] can be described thus: NCI Yeast Anticancer Drug Screen. Data for the cln2 rad14 strain (AID 165).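 Note: 0% = growth equal to vehicle treated cultures.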 The note with it: S. cerevisiae cln2 rad14 strain, at 50.0 µM, stronger effect = higher value. The method, boiled down:
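Test compounds were added to cln2 rad14 yeast cultures; inhibition of growth was then determined by comparison with vehicle treatment.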

Test [5] is described as follows: NCI Yeast Anticancer Drug Screen. Data for the bub3 strain (AID 167). To be noted: S. cerevisiae bub3 mutant strain, at 50.0 µM, stronger effect = higher value. The method, boiled down:
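Inhibition values come from growth of compound-treated mutant yeast normalised to vehicle-treated controls.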

A short description of test [6]: NCI Yeast Anticancer Drug Screen. Data for the mlh1 rad18 strain (AID 175). The note with it: S. cerevisiae mlh1 rad18 strain growth inhibition; at 50.0 µM; stronger effect = higher value. The method, boiled down:
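Inhibition values reflect reduced growth of mutant yeast versus vehicle-treated controls following compound exposure; the mutations affect DNA damage repair.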

Where “and” joins values, the source holds several entries; their conditions need not be identical. Equal entries are not always repeated. About 79,000 compounds went through this panel and 15% of them were active in at least one assay; those are over-represented in the sample as a whole. Values without a mark were called inactive. Calls of active or inactive are those of the source. Cut-off read from the data, not from the text of the source: active = growth inhibition above about 70%; inactive = the rest.

In the case of `OCC1C(/C=C/c2ccoc2)ON2CCCC12` (stereo not given), the growth inhibition was -16.6% in test [1]; -0.5% in test [2]; -8.05% in test [3]; 26.6% in test [4]; 18.1% in test [5]; -27.6% in test [6].

As for `C[C@]12Cc3cnc(-c4ccccc4)nc3C[C@@H]1CC[C@@H]1[C@@H]2CC[C@@]2(C)[C@H]1CC[C@]2(C)O`, the growth inhibition in test [1] is 23.6%; in test [2], 25.1%; in test [3], 13.1%; in test [4] it was 9.55%; in test [5] it was 39.5%; in test [6], 20.1%.

Turning to `CCC1(O)C(=O)OCc2c1cc1n(c2=O)Cc2cc3ccc(C=O)cc3nc2-1` (stereo not given), the growth inhibition in test [1] is 39.5%; in test [2], 19%; in test [3] it was -17.5%; in test [4], 2.3%; in test [5], -24.7%.

Take `CC(C)[C@]12O[C@H]1[C@@H]1O[C@]13[C@]1(O[C@H]1C[C@H]1C4=C(CC[C@@]13C)C(=O)OC4)[C@@H]2O`: the growth inhibition in test [1] was 4.6%; in test [2], 2.9%; in test [3], -20.1%; in test [4], -5.1%; in test [5] it was -17.2%.

On to `C=C(C)C1(CC)C(=O)NC(=O)N(C)C1=O` (stereo not given), for which the growth inhibition in test [1] was 11.8% and -4.5%; in test [2] it was 7.5% and 9.4%; in test [3], -1.25% and -7.5%; in test [4], 10.2% and -11.2%; in test [5] it was 3.65% and 1.5%.

For the molecule `COC(=O)C1(C(=O)OC)Cc2ccc(C)cc2C2=C1C(=O)c1ccccc1C2=O`, the growth inhibition was -25.8% in test [1]; -10.2% in test [2]; 5.5% in test [3]; 7.55% in test [4]; -3.4% in test [5]; 7.85% in test [6].

`CN(C)CCNC(=O)c1cc(COC(=O)N(CCCl)CCCl)ccc1[N+](=O)[O-]`: the growth inhibition in test [1] is 38.2%; in test [2] it was 36.9%; in test [3], 56.1%; in test [4], 28.1%; in test [5], 35.8%; in test [6] it was 56.8%.

As for `NNC(=S)NN`, the growth inhibition in test [1] was 4.95%; in test [2] it was 4.3%; in test [3] it was 1.7%; in test [4] it was -15.4%; in test [5], -2.6%; in test [6], 35.6%.

Regarding `CCC1(OC(=O)CNC)C(=O)OCc2c1cc1n(c2=O)Cc2cc3ccccc3nc2-1` (stereo not given), the growth inhibition in test [1] was 78.7% (active); in test [2], 83.7% (active); in test [3] it was 76.3% (active); in test [4] it was 60.2%; in test [5], 72% (active).

Take `COc1ccc2nc3cc(Cl)ccc3c(NCCCN(CCCl)CCCl)c2c1`: the growth inhibition in test [1] is 51%; in test [2] it was 19.2%; in test [3] it was 37.2%; in test [4] it was 34.2%; in test [5], 7.6%.

For the molecule `O=[N+]([O-])c1ccc(OCc2ccc(COc3ccc(S(=O)(=O)F)cc3)cc2)c(Cl)c1`, the growth inhibition was -0.6% in test [1]; -8.15% in test [2]; -2.3% in test [3]; -6.35% in test [4]; -7.6% in test [5].

In the case of `CC1=C[C@H]2O[C@@H]3[C@H](O)[C@@H](O)[C@](C)(C2(COC(=O)CCl)CC1)[C@@]31CO1` (stereo not given in full), the growth inhibition in test [1] was 87% (active); in test [2], 89.7% (active); in test [3], 87.7% (active); in test [4], 90.2% (active); in test [5] it was 88.5% (active).

For `C1CN([PH+](N2CC2)N2CC2)CCO1.C1CN([PH+](N2CC2)N2CC2)CCO1.[I][Pd][I]`, the growth inhibition in test [1] is 3.9%; in test [2] it was 6.7%; in test [3], -5.7%; in test [4] it was -8.05%; in test [5], 0%; in test [6] it was -4.4%.

As for `O=S(=O)(O)O/N=C(\Cc1ccccc1)SC1OC(CO)C(O)C(O)C1O` (stereo not given), the growth inhibition was -2.45% in test [1]; -7.1% in test [2]; -2.55% in test [3]; -7% in test [4]; -0.75% in test [5]; -3.25% in test [6].

Consider `CNC(=O)Oc1ccc(C=Nc2cccc([N+](=O)[O-])c2)cc1`, for which the growth inhibition in test [1] is 2.9%; in test [2], 37.4%; in test [3] it was 14.7%; in test [4], 0.65%; in test [5] it was 34.9%; in test [6], 32.5%.

Regarding `CCOP1(=S)NNP(=S)(OCC)NN1` (stereo not given), the growth inhibition in test [1] is -2.75%; in test [2], -11.5%; in test [3], -3.75%; in test [4], 18.4%; in test [5] it was 10.2%.

Regarding `CN1CCC2CCCCN2CC1=O` (stereo not given), the growth inhibition in test [1] is -4.15%; in test [2], 0.45%; in test [3], -1%; in test [4], -4.35%; in test [5], -12%.

On to `CS(=O)(=O)CS(=O)(=O)OCCF`, for which the growth inhibition in test [1] was 5%; in test [2] it was -12.4%; in test [3], -10.6%; in test [4], -9.55%; in test [5], -29%; in test [6], -33.2%.

Turning to `c1ccc2c(c1)oc1ccccc12`, the growth inhibition in test [1] is 2.05%; in test [2], 11.3%; in test [3], 7.2%; in test [4], -64.5%; in test [5], 4%; in test [6] it was -4.1%.

For the molecule `CC(=O)OC1CC(OC2C(O)CC(OC3C(O)CC(OC4CCC5(C)C(CCC6C5CCC5(C)C(C7=CC(=O)OC7)C(O)CC65O)C4)OC3C)OC2C)OC(C)C1OC1OC(CO)C(O)C(O)C1O` (stereo not given), the growth inhibition was 18.1% in test [1]; 8.8% in test [2]; -12.8% in test [3]; 8.1% in test [4]; 21.8% in test [5]; 10.8% in test [6].

As for `S=c1nccc[nH]1`, the growth inhibition in test [1] was 37.5%; in test [2], 24.2%; in test [3], 34.5%; in test [4] it was 37.5%; in test [5], 0.35%; in test [6], 17.4%.

Take `O=C1NC(=O)C(c2ccsc2)C(=O)N1`: the growth inhibition in test [1] was -20.6%; in test [2], -2.25%; in test [3], -30.4%; in test [4], -40.5%; in test [5], 7.5%; in test [6] it was 1.45%.

For the molecule `CO[C@H]1C[C@H](O[C@H]2CC[C@]3(C=O)[C@H]4CC[C@]5(C)[C@@H](C6=CC(=O)OC6)CC[C@]5(O)[C@@H]4CC[C@]3(O)C2)O[C@H](C)[C@H]1O[C@@H]1O[C@H](CO)[C@@H](O)[C@H](O)[C@H]1O`, the growth inhibition in test [1] is 18.4%; in test [2] it was -11.1%; in test [3], 6.2%; in test [4], 12.2%; in test [5] it was 6.9%; in test [6], 32.3%.

Consider `C/C=C1/CN2CCC34C(=C(C(=O)OC)C1CC23)Nc1ccc(O)cc14` (stereo not given), for which the growth inhibition in test [1] is 2.9%; in test [2], 2.3%; in test [3] it was 27.7%; in test [4], -4.05%; in test [5], 1.65%; in test [6], -61%.

For `O=C(CC([Se]c1ccccc1)c1ccccc1)c1ccccc1` (stereo not given), the growth inhibition in test [1] was 98% (active); in test [2], 88.8% (active); in test [3] it was 95.7% (active); in test [4], 89.4% (active); in test [5], 93.7% (active); in test [6] it was 98% (active).

Take `O=C1C2CCN(CC2)C1Cn1cnc2c(Cl)ncnc21` (stereo not given): the growth inhibition was -3.9% in test [1]; 4.1% in test [2]; -4.35% in test [3]; -0.55% in test [4]; -2.55% in test [5]; -0.75% in test [6].

As to `NC(N)=Nc1c(N)ncnc1N`, the growth inhibition in test [1] is -4.9%; in test [2], 6.2%; in test [3], 4.4%; in test [4], -2.65%; in test [5], -0.8%; in test [6] it was -4.45%.

In the case of `COc1ccc2c(c1O)C13CCN(C)C(C2)C1CCC(O)C3` (stereo not given), the growth inhibition in test [1] was -16.4%; in test [2], 2.95%; in test [3] it was -11.8%; in test [4], -11.8%; in test [5] it was -1.7%; in test [6] it was -20%.

In the case of `COc1cccc(/C=N/[N-]C(=O)c2ccncc2)c1[O-].[Ni+2].[OH3+]`, the growth inhibition in test [1] is -14.6%; in test [2], -4.05%; in test [3], -12.1%; in test [4], 18.1%; in test [5] it was -12.2%; in test [6], -14.2%.

These data come from PubChem BioAssay (NCI).
